This is an account of results in PMC4336329 (PLoS ONE, 2015).

Hit rate of the full screen: of about 310,000 compounds, about 14,000 (4.5%) showed an effect of 50% or more. Effects have a minus sign here. This is one part of a sample in which strong results are shown more often than they occur.
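Note: peak tail current of the secondary pulse compared with the same well before compound.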

The assay deals with human ether-à-go-go-related gene (hERG) potassium channel (human, UniProt Q12809). The experiment in a line: primary screen, population patch clamp on CHO cells stably expressing hERG; higher = less effect of the substance.
Sequence of human ether-à-go-go-related gene (hERG) potassium channel (Q12809 whole entry, looked up): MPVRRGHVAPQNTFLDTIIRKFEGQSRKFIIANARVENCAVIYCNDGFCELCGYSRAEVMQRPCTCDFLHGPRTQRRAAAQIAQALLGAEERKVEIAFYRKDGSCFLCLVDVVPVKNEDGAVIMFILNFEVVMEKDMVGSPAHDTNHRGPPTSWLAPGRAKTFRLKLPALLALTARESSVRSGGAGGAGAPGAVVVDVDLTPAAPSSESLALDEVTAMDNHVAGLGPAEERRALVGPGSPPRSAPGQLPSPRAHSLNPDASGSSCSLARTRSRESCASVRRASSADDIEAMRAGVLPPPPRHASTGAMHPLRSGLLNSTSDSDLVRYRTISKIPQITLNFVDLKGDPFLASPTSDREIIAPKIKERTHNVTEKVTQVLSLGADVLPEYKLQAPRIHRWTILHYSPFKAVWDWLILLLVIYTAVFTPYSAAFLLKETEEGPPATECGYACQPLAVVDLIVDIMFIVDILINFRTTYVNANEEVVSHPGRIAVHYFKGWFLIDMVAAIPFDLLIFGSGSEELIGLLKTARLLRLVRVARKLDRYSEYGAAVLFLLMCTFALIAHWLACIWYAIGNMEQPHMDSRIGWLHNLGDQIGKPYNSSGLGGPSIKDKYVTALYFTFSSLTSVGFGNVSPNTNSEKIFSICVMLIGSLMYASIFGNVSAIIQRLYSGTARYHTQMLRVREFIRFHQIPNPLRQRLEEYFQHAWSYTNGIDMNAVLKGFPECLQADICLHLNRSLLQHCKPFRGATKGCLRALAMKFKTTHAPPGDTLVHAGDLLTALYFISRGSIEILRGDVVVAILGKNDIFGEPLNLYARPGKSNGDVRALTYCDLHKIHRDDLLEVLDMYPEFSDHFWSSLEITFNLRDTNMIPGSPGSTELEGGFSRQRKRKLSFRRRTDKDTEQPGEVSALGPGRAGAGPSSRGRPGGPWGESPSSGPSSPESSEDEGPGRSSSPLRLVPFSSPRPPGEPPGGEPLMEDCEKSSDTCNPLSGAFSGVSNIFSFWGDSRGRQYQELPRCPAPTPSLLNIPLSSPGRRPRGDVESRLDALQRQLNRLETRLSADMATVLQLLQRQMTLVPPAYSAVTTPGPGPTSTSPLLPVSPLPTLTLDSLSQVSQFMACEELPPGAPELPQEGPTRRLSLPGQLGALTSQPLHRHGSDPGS
For the compound `Cc1ccc2nc(-c3ccc(NC(=O)CCS(=O)(=O)c4ccccc4)cc3)sc2c1`, the “hERG current change (%, negative = inhibition) at 10uM” value is reported as 2.03%.

For the compound `Cc1ccc2nc(SCC(=O)N3CCC(Cc4ccccc4)CC3)nc(=O)n2c1`, the “hERG current change (%, negative = inhibition) at 10uM” value was -65%.

Turning to `Cc1cc(OCC(=O)Nc2cnn(CCCC(=O)O)c2)ccc1Cl`, the “hERG current change (%, negative = inhibition) at 10uM” value is given as 18%.

Consider `O=C(O)CCSc1nc2ccc(Br)cc2[nH]1`, for which the “hERG current change (%, negative = inhibition) at 10uM” value is on record as 8.75%.

Take `Cc1cc(C)c2c(N)c(C(=O)c3cccc(Cl)c3)sc2n1`: the “hERG current change (%, negative = inhibition) at 10uM” value was 1.67%.

Take `O=C(Nc1nnc(Cc2ccccc2)s1)Nc1ccccc1F`: the “hERG current change (%, negative = inhibition) at 10uM” value was 11.1%.

As to `COc1ccc([C@H]2CC(=O)C=C(c3cccc(Br)c3)C2)cc1`, the “hERG current change (%, negative = inhibition) at 10uM” value is on record as -1.14%.

For the compound `CCCCn1c(-c2ccco2)nc2ccccc2c1=O`, the “hERG current change (%, negative = inhibition) at 10uM” value is -12.2%.

With `CCN1CCN(Cc2cc(OC)c3c(c2)OCO3)CC1`, the “hERG current change (%, negative = inhibition) at 10uM” value was 9.99%.

Take `O=C(Nc1nc2n(n1)C(c1ccccc1)CC(c1ccc(Cl)cc1)N2)c1ccco1` (stereo not shown): the “hERG current change (%, negative = inhibition) at 10uM” value is -53.1%.

For `COc1cccc(OCC(=O)N2CCC3(CC2)CC(=O)c2ccccc2O3)c1`, the “hERG current change (%, negative = inhibition) at 10uM” value is recorded as -55.8%.

On to `O=C(O)COCC(=O)Nc1ccc(OCCc2ccccc2)cc1`, for which the “hERG current change (%, negative = inhibition) at 10uM” value was 11.8%.

For the compound `COC(=O)c1ccc(NC(=O)CSCc2ccccc2)cc1`, the “hERG current change (%, negative = inhibition) at 10uM” value was -13.8%.

For `CCN(CC)CCNC(=O)c1cc(-c2ccco2)nc2ccccc12.Cl`, the “hERG current change (%, negative = inhibition) at 10uM” value was -65.5%.

On to `Cc1n[nH]c(C)c1Sc1ccccc1N=Cc1cc(Cl)cc([N+](=O)[O-])c1O`, for which the “hERG current change (%, negative = inhibition) at 10uM” value is -10.9%.

With `COc1ccccc1CCN1CCCC(CN(C)C(=O)CCC(=O)N(C)C)C1` (stereo not shown), the “hERG current change (%, negative = inhibition) at 10uM” value is recorded as 9.14%.

For `Cc1cccc(NC(=O)c2ccc(C)c(S(=O)(=O)N3CCCCC3)c2)n1`, the “hERG current change (%, negative = inhibition) at 10uM” value is reported as -36.7%.

In the case of `COc1ccccc1NC(=O)CN1CCN(c2ccccc2)CC1`, the “hERG current change (%, negative = inhibition) at 10uM” value is reported as -12.7%.

As to `CNC(=O)c1ccsc1NC(=O)C1CCN(S(=O)(=O)c2ccc(Cl)s2)CC1`, the “hERG current change (%, negative = inhibition) at 10uM” value is recorded as -54.9%.

For `CCOC(=O)C1CCCN(Cc2nc(N)nc(Nc3ccc(Cl)cc3)n2)C1` (stereo not shown), the “hERG current change (%, negative = inhibition) at 10uM” value is recorded as -79%.

As to `CC(C)CC1C(C#N)=C(N)SC(N)=C1C#N`, the “hERG current change (%, negative = inhibition) at 10uM” value stood at 15.9%.

Turning to `Cc1ccc(NS(=O)(=O)c2ccc(C3CCCCC3)cc2)cc1`, the “hERG current change (%, negative = inhibition) at 10uM” value was found to be -10.3%.

On to `COc1cc(OC)c(/C=N/n2c(C3CCCCC3)n[nH]c2=S)c(OC)c1`, for which the “hERG current change (%, negative = inhibition) at 10uM” value is given as 22.6%.

As to `CCCCn1nc(C(=O)NCC(=O)Nc2c(C)cccc2C)c2ccccc2c1=O`, the “hERG current change (%, negative = inhibition) at 10uM” value is -68.9%.

Regarding `Cc1nn(C)c(C)c1S(=O)(=O)N1CCCC(C(=O)NCCc2ccc(Cl)cc2)C1` (stereo not shown), the “hERG current change (%, negative = inhibition) at 10uM” value is on record as -0.523%.

On to `Cc1ccccc1-c1nc(CS(=O)(=O)CC(=O)NCCN2CCCC2)c(C)o1`, for which the “hERG current change (%, negative = inhibition) at 10uM” value is listed as -10.4%.

As for `Cn1c2c(c(=O)[nH]c1=O)C(c1ccc(O)cc1)C1=C(N2)c2ccccc2C1=O` (stereo not shown), the “hERG current change (%, negative = inhibition) at 10uM” value is listed as -5.73%.

Regarding `O=C(c1cn(-c2ccccc2)nc1-c1ccc(Cl)s1)N1CCOCC1`, the “hERG current change (%, negative = inhibition) at 10uM” value was -20.9%.

For `CCCc1cc(C(=O)NNC(=S)NCC)c2ccccc2n1`, the “hERG current change (%, negative = inhibition) at 10uM” value was determined as 18.1%.

Regarding `Cc1cccn2c(=O)c(/C=C(\C#N)S(=O)(=O)c3ccccc3)c(N3CCN(C)CC3)nc12`, the “hERG current change (%, negative = inhibition) at 10uM” value came out at -45.5%.

`CCN(CC)S(=O)(=O)c1ccc(C(=O)NC(C)(C)C)cc1`: the “hERG current change (%, negative = inhibition) at 10uM” value is 19.1%.

Regarding `CCOC(=O)c1cnc(SCC(=O)Nc2ccccc2C(=O)OC)nc1N`, the “hERG current change (%, negative = inhibition) at 10uM” value is recorded as -13.1%.

As for `COc1ccccc1NCc1ccc([N+](=O)[O-])s1`, the “hERG current change (%, negative = inhibition) at 10uM” value is -47.7%.

As for `CCOC(=O)C1CSC(CC(=O)Nc2ccc(Cl)c(Cl)c2)C(=O)N1` (stereo not shown), the “hERG current change (%, negative = inhibition) at 10uM” value is recorded as -24.2%.

As to `Cc1ccc(S(=O)(=O)N2CCOCC2)cc1NC(=O)c1cc(-c2ccccn2)nc2ccccc12`, the “hERG current change (%, negative = inhibition) at 10uM” value amounted to -46.7%.

`CCCCCN(C(=O)CCC(=O)OCc1cccc(Cl)c1)c1c(N)n(CCCC)c(=O)[nH]c1=O`: the “hERG current change (%, negative = inhibition) at 10uM” value amounted to 8.16%.

Turning to `O=c1c2cc(NC(=S)NC3CCCCC3)ccc2nc2n1CCCCC2`, the “hERG current change (%, negative = inhibition) at 10uM” value was -70.2%.

`Cc1cccc(NC(=O)CCN2CCCC(C)C2)c1.Cl` (stereo not shown): the “hERG current change (%, negative = inhibition) at 10uM” value was 1.45%.

`CCOC(=O)C(C(=O)OCC)N(C#N)c1nc(OC)nc(N(C)C)n1`: the “hERG current change (%, negative = inhibition) at 10uM” value stood at -4.52%.

`CN(C)CCCNC(=O)c1cc(C(=O)c2ccccc2)c[nH]1`: the “hERG current change (%, negative = inhibition) at 10uM” value is recorded as 10.5%.

Consider `CCC(CC)C(=O)N1CC(=O)Nc2ccc(F)cc2C1c1ccc(F)cc1` (stereo not shown), for which the “hERG current change (%, negative = inhibition) at 10uM” value is given as -27.8%.

`CC(C)CCNC(=O)c1nn(Cc2ccccc2)c(=O)c2ccccc12`: the “hERG current change (%, negative = inhibition) at 10uM” value was 5.59%.

Turning to `O=C(CN1CCOCC1)Nc1ccc(N2CCN(c3ccccc3)CC2)c(F)c1`, the “hERG current change (%, negative = inhibition) at 10uM” value was 2.59%.

As for `CC(=O)c1ccc(OCC(O)CN2CCN(S(=O)(=O)c3cccc(Br)c3)CC2)cc1` (stereo not shown), the “hERG current change (%, negative = inhibition) at 10uM” value was 22.8%.

In the case of `CCOC(=O)C1(CCOC)CCN(Cc2ccccc2-c2ccco2)CC1`, the “hERG current change (%, negative = inhibition) at 10uM” value turned out to be -22.4%.

Consider `CCOC(=O)c1cc(-c2ccccc2)n(CC(=O)Nc2ccc(OC)cc2)c1C`, for which the “hERG current change (%, negative = inhibition) at 10uM” value is reported as 6.19%.

Take `Cn1cnnc1SCC(=O)NCCC(c1ccccc1)c1ccccc1`: the “hERG current change (%, negative = inhibition) at 10uM” value is recorded as 7.79%.

Consider `CS(=O)(=O)NCCCCNc1ccc(C(F)(F)F)cc1[N+](=O)[O-]`, for which the “hERG current change (%, negative = inhibition) at 10uM” value is on record as -56.8%.

On to `CCOC(=O)N1CCC(N2C(=O)c3ccc(C(=O)Nc4ccc(OC)c(OC)c4)cc3C2=O)CC1`, for which the “hERG current change (%, negative = inhibition) at 10uM” value is given as 23.2%.

Turning to `Cc1ccc(COc2cccc3c2CCN(Cc2ccc(F)cc2)C3=O)cc1`, the “hERG current change (%, negative = inhibition) at 10uM” value is recorded as 6.8%.

Turning to `O=C(NCCC(=O)N1CCN(C(=O)c2ccco2)CC1)c1ccc(Br)cc1`, the “hERG current change (%, negative = inhibition) at 10uM” value is reported as -28.6%.

For the compound `O=C(NCCc1ccccc1)C(=O)NCC1CCCN1S(=O)(=O)c1cccs1` (stereo not shown), the “hERG current change (%, negative = inhibition) at 10uM” value was found to be -22.7%.

Consider `CC(C)CCNC(=O)C1CC2Cn3c(nc4cc(Cl)c(Cl)cc43)C2N1C` (stereo not shown), for which the “hERG current change (%, negative = inhibition) at 10uM” value is on record as -56%.

In the case of `O=C(CSc1cccc2cccc(Cl)c12)OCC(=O)N1CCN(C(=O)c2ccco2)CC1`, the “hERG current change (%, negative = inhibition) at 10uM” value was -69.2%.

Take `Cc1cccc(NS(=O)(=O)c2ccc3[nH]c(=O)[nH]c3c2)c1C`: the “hERG current change (%, negative = inhibition) at 10uM” value was 13.7%.
